High-throughput results: PubChem, National Center for Advancing Translational Sciences (NCATS)
Sm TGR block – qHTS Assay for the Inhibitors of Schistosoma Mansoni Peroxiredoxins. 3% of 360,000 active. Potency, µM (doses to about 114 µM), for inactives: top-dose activity change, negative = inhibition, usual class: inhibitors. Schistosoma mansoni thioredoxin glutathione reductase (TGR), Q962Y6. purified TGR, DTNB reduction, TNB absorbance 405 nm; also: nearly all actives have a fitted effect of over 60% in size
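First, TGR (20 nM dispensed) and NADPH were mixed with compound. Second, a 15 min room-temperature incubation followed. Third, further NADPH and then DTNB were added to start the reaction. Finally, TNB absorbance was monitored kinetically.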
AmpC detergent – qHTS Inhibitors of AmpC Beta-Lactamase (assay with detergent); AmpC hydrolysis of nitrocefin, absorbance 480 nm, 0.01% Triton; Potency, µM (series often up to 114 µM), for the others: at the highest dose activity change, negative = inhibition, most hits filed as inhibitors; 0.041% of 370,000 active; AID 485294, 2010;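 also: 0% = no-compound wells and -100% = no-enzyme wells; nearly all actives have a fitted effect of over 25% in size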
Target sequence (P00811 whole entry, looked up): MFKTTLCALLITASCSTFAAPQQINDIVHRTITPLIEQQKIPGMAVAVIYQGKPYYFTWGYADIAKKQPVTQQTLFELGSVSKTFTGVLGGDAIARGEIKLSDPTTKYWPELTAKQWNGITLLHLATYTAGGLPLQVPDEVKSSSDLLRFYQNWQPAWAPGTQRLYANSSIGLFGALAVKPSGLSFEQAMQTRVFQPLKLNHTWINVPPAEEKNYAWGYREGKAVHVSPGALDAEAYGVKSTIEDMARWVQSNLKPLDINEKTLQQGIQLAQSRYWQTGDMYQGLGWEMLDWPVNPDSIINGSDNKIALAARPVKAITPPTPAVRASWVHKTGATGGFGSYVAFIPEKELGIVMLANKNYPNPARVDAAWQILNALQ
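20 mM phosphate pH 7.0 + 0.01% (detergent screen) or 0.0001% Triton X-100; 5.3 nM AmpC reagent; cpd preinc 15 min RT; nitrocefin (800 uM stock) to start; A480 q20 s × 4 min; Activity was normalised to no-enzyme and no-compound control wells.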
FMDV inh – High Throughput Screening for Foot and Mouth Disease Virus Antivirals; FMDV antiviral cell-based qHTS; Potency, µM (top dose mostly 57.9 µM), for the others: at the highest dose activity change, negative = inhibition, hits mostly inhibitors; 1.2% of 410,000 active; AID 1159524, 2015; calls by dose curve; tested in HEK293T cells; also: read-out not given here; nearly all actives have a fitted effect of over 45% in size
AmpC no deterg – qHTS Inhibitors of AmpC Beta-Lactamase (assay without detergent); P00811; 0.52% of 330,000 active; Potency, µM (series often up to 57.1 µM), for inactives: at the top dose activity change, negative = inhibition, hits mostly inhibitors; AmpC nitrocefin hydrolysis, absorbance 480 nm, 0.0001% Triton;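 also: plate controls were no compound for no effect and no enzyme for full effect; nearly all actives have a fitted effect of over 20% in size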
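AmpC (5.3 nM in the dispensed reagent) in 20 mM phosphate pH 7.0 with 0.01% (detergent screen) or 0.0001% Triton X-100 was preincubated with compounds for 15 min at room temperature. Nitrocefin was then added from an 800 uM solution, and hydrolysis was followed at 480 nm.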
AMA1 RON2 block – qHTS for Inhibitors of AMA1-RON; Towards Development of Antimalarial Drug Lead: Primary Screen | Potency, µM (doses to about 58.2 µM), without a hit: at the highest dose activity change, negative = inhibition, usual class: inhibitors | 0.2% of 360,000 active | AlphaScreen AMA1-biotinylated RON2 peptide binding | Plasmodium falciparum AMA1 (3D7) - RON2 peptide interaction;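 also: 0% = vehicle wells and -100% = peptide control; nearly all actives have a fitted effect of over 45% in size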
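AMA1 (3D7) with his tag at 25 nM final met compounds first, then biotinylated RON2 peptide at 25 nM; detection used donor plus acceptor beads, 10 µg/mL apiece, read by AlphaScreen after 30 min at room temperature.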
Numbers without * were called inactive; ? = inconclusive; . = no result shown. This is a sample that favours compounds with a hit; in the whole collection about 4.1% have one here. Unless noted, calls follow the shape of the dose curve; as a rule, active = well fitted curve in the direction sought with a large enough effect; inconclusive = small, poorly fitted or top-dose-only effect, or another doubt; inactive = no such curve, though single readings can be large; an effect the other way counts as inactive or inconclusive. Unless noted, % is scaled to controls: 0 for no effect and ±100 for the full control effect; potency is read from the fitted curve at half-maximal effect.

SMILES	Sm TGR block	AmpC detergent	FMDV inh	AmpC no deterg	AMA1 RON2 block
O=C(NCc1ccccn1)c1cnn(-c2ncc3c(n2)-c2ccccc2CC3)c1C1CC1	.	.	-12%	.	.
Cc1ccc(S(=O)(=O)c2nc(-c3ccccc3F)oc2N2CC(C)OC(C)C2)cc1 (stereo not drawn)	20µM*	-16%	27%	52%	-18%
Cc1nc2ccn(Cc3ccco3)c(=O)c2cc1C(=O)NCc1ccccc1F	0%	0%	-21%	.	.
CCOc1ccc(Br)cc1C1C(C(=O)Nc2ccccc2OC)=C(C)Nc2nnnn21 (stereo not drawn)	-2%	2%	1%	.	.
CCOC(=O)C1CCN(/C=C2/C(=O)NC(=S)N(c3cccc(OC)c3)C2=O)CC1	25%	-6%	1%	-21%	-9%
CN1CCN(C(CNC(=O)C(=O)Nc2ccc(F)cc2F)c2ccc3c(c2)OCO3)CC1 (stereo not drawn)	10%	-3%	5%	.	.
CC(C)(C)C(=O)Nc1nc2c(s1)COc1ccccc1-2	-6%	?	-22%	0.71µM*	4%
N#CCNC1CC(=O)N(c2ccc(F)cc2)C1=O (stereo not drawn)	7.1µM*	-13%	-17%	-20%	-5%
CCOC(=O)c1cc(-c2ccco2)nn1-c1ccc(C)cc1	14µM*	6%	4%	-11%	-26%
C#CCOCCOCCOCCNc1nc(N2CCN(C(=O)CCCCCCCCCCNC(=O)[C@H]([C@@H](C)CC)n3cc(CCCCN=C(N)N)nn3)CC2)nc(N2CCN(C(=O)CCCCCCCCCCNC(=O)[C@H](CO)n3cc(CCCCCN)nn3)CC2)n1	45µM*	-6%	?	178%	?
CC(NC(=O)c1cc(F)ccc1F)c1nnc2n1CCN(Cc1cccs1)CC2 (stereo not drawn)	.	.	1%	.	.
COc1ccc(C2C(C(=O)Nc3cccnc3)=C(C)Nc3nc(-c4ccco4)nn32)cc1 (stereo not drawn)	50µM*	-14%	-13%	-9%	-14%
Cc1cccc(Cn2c(=O)n(CC3CCC(C(=O)N4CCC(C)CC4)CC3)c(=O)c3sccc32)c1 (stereo not drawn)	1%	10%	32µM*	.	.
O=C1CCc2cc(S(=O)(=O)NCCC(=O)N3CCN(c4cccc(Cl)c4)CC3)ccc2N1	9%	?	16µM*	27%	3%
CCOc1ccc2nc(N3C(=O)C(O)=C(C(=O)c4ccco4)C3c3ccco3)sc2c1 (stereo not drawn)	-33%	3%	4%	-49%	-5%
O=C(NCc1ccc(F)cc1)C(c1ccccc1)c1ccccc1	5%	-4%	-7%	-32%	9%
CCOC(=O)c1ccc(Nc2c(-c3ccc(OC)cc3)nc3nc[nH]n23)cc1	8%	4%	?	.	.
Cc1ccc(C2=Nc3ccccc3N=C(C(Cl)Cl)C2)cc1	35µM*	?	?	-41%	1%
CN(C(=O)CSc1nc2ccc(NC(=O)c3ccccc3F)cc2s1)c1ccccc1	-1%	16%	40µM*	.	.
Cc1ccc(Nc2nc(N)nc(CCl)n2)cc1	11µM*	5%	7%	-27%	16%
COC(=O)c1ccccc1C(=O)N1CCc2c(cnc(C)c2CNC(=O)c2ccccc2F)C1	.	.	-1%	.	.
CCOc1ccccc1NC(=O)c1cc2c(=O)oc3ccccc3c2s1	7%	19%	-5%	.	.
COc1ccc(C(=O)NCC(c2cccnc2)N2CCN(c3ccc(F)cc3)CC2)cc1 (stereo not drawn)	-1%	0%	-25%	.	.
COc1ccc(S(=O)(=O)n2nc(OC(C)=O)cc2N)cc1	25µM*	1%	-19%	-11%	11%
CCn1c(SCC(=O)Nc2nccs2)nnc1-c1ccc(S(=O)(=O)N2CCCCC2)cc1	-30%	-10%	25µM*	-6%	-17%
CCOC(=O)C1=C(C)NC2=C(C(=O)CCC2)C1c1ccc(O)c(OCC)c1 (stereo not drawn)	-8%	?	-12%	-22%	-8%
